The values that follow come from PubChem BioAssay (NCATS).

Inconclusive results are not listed. A number with no mark means an inactive call. The source made the active and inactive calls. Calls follow the shape of the dose curve; as a rule, active = well fitted cell-killing curve with a large enough effect; inconclusive = small, poorly fitted or top-dose-only effect, or effect the other way; inactive = no such curve, though single readings can be large or run the other way.
Potency is read from the fitted curve at half-maximal effect.

This experiment in a line: Quantitative High-Throughput drug screen in 47 multiple myeloma cell lines against the NCATS MIPE library collection: MOLP8_DSMZ cell viability assay (AID 1918977). Also: nearly all actives have a fitted effect of over 45% in size. The note with it: MOLP8 myeloma viability, CellTiter-Glo ATP luminescence, 48 h; series mostly up to 45.8 µM; viability (% of control): at the top concentration. The text has this:
PI: Beverly A. Mock Ph.D.
Laboratory of Cancer Biology and Genetics,
Center for Cancer Research, National Cancer Institute,
National Institute of Health, Bethesda, Maryland
Drug resistance and disease progression are common in multiple myeloma (MM) patients, underscoring the need for new therapeutic combinations. […] We hypothesized that effective combinations would reduce MYC expression and enhance p16 activity. […] These preclinical data identify potentially useful drug combinations for evaluation in drug-resistant MM and reveal potential mechanisms of combined drug sensitivity.
Described herein is the primary MIPE qHTS used to cherrypick compounds. Validated compounds were then further tested for potential synergistic activiy.
[1] Peat TJ, Gaikwad SM, Dubois W, Gyabaah-Kessie N, Zhang S, Gorjifard S, Phyo Z, Andres M, Hughitt VK, Simpson RM, Miller MA, Girvin AT, Taylor A, Williams D, D'Antonio N, Zhang Y, Rajagopalan A, Flietner E, Wilson K, Zhang X, Shinn P, Klumpp-Thomas C, McKnight C, Itkin Z, Chen L, Kazandijian D, Zhang J, Michalowski AM, Simmons JK, Keats J, Thomas CJ, Mock BA. Drug combinations identified by high-throughput screening promote cell cycle transition and upregulate Smad pathways in myeloma. Cancer Lett. 2023 Aug 1;568:216284. doi: 10.1016/j.canlet.2023.216284. Epub 2023 Jun 24. PMID: 37356470; PMCID: PMC10408729.
SEQUENCE No. (e.g., 1, 2, 3, etc.); […] (e.g., Cells, Incubation, Reagent, etc.); VALUE and DESCRIPTION.
1; Cells; 5 uL; white, solid bottom 1536-well Greiner assay plate.
2; Compounds; 23 nL; Kalypsis pin tool (Wako USA) equipped with a 1536-well pin head to transfer to the assay plates.
3; Incubation; 48 hours; 37C incubation.
4; Reagent;5uL; CellTiter Glo (Promega).
5; Detector; 425V; Luminescence; Viewlux PerkinElmer.
NOTES (numbers refer to Sequence numbers above)
1. The cell-based screening methods employed in this study were like those previously published. Briefly, the corresponding myeloma cell lines were screened in 1,536-well plates with 500 cells, 5-uL per well for inhibition of cell viability (assessed by measuring ATP levels with CellTiterGlo).
2. NCATS MIPE 4.0 library of approved and investigational drugs were added using the Kalypsis pin tool. Wells treated with DMSO only for 100% viability and media only for 0% viability were used as controls.
3. The assay plates were covered and incubated for 48 hours in a 37C, 5% CO2 incubator with controlled humidity.
4. After 48 hours, CellTilter-GloTM luminescent substrate mix (Promega) reagent was added to the assay plate and plates we incubated for 5 min at room temperature.
5. Signal was measured as median relative luminescence units on a ViewLux (PerkinElmer) multiplate reader.
[1] Heske CM, Davis MI, Baumgart JT, Wilson K, Gormally MV, Chen L, Zhang X, Ceribelli M, Duveau DY, Guha R, Ferrer M, Arnaldez FI, Ji J, Tran HL, Zhang Y, Mendoza A, Helman LJ, Thomas CJ. Matrix Screen Identifies Synergistic Combination of PARP Inhibitors and Nicotinamide Phosphoribosyltransferase (NAMPT) Inhibitors in Ewing Sarcoma. Clin Cancer Res. 2017 Dec 1;23(23):7301-7311. doi: 10.1158/1078-0432.CCR-17-1121. Epub 2017 Sep 12. PMID: 28899971; PMCID: PMC6636827.
For the compound `COc1cccc(-c2cc(=O)c3ccccc3o2)c1N`, the “viability (% of control)” value is 73.1%.

Turning to `O=C1NC(=O)C(=Cc2ccc3c(c2)OC(F)(F)O3)S1`, the “viability (% of control)” value was 111%.

`COc1ccc(-c2coc3cc(O)ccc3c2=O)cc1`: the Potency is 0.0059 µM (active).

Turning to `CCN(CC)CCOc1ccc(C(=C(Cl)c2ccccc2)c2ccccc2)cc1`, the “viability (% of control)” value is 127%.

For `O=c1cc(N2CCOCC2)oc2c(-c3cccc4c3sc3ccccc34)cccc12`, the Potency is 4.18 µM (active).

With `O=C1C[C@@H](c2ccc(O)cc2)Oc2cc(O)cc(O)c21`, the “viability (% of control)” value is 72.6%.

With `C[C@]12CC[C@@H]3c4ccc(O)cc4C[C@@H](CCCCCCCCCS(=O)CCCC(F)(F)C(F)(F)F)[C@H]3[C@H]1CC[C@H]2O` (stereo not given in full), the “viability (% of control)” value is 88.4%.

For `CC(C)(C(=O)NCC(F)(F)C(F)(F)F)C(=O)N[C@@H]1C(=O)Nc2ccccc2-c2ccccc21`, the “viability (% of control)” value was 123%.

With `O=C(CCN1CCN(C(=O)OCc2cc(Cl)cc(Cl)c2)CC1)c1ccc2[nH]c(=O)oc2c1`, the “viability (% of control)” value was 105%.

`CON=C(C(=O)N[C@@H]1C(=O)N2C(C(=O)OCOC(=O)C(C)(C)C)=C(C=Cc3scnc3C)CS[C@H]12)c1csc(N)n1`: the “viability (% of control)” value was 115%.

Regarding `Clc1ccc(C(c2ccc(Cl)cc2)n2cc[n+](CC(OCc3ccc(Cl)cc3Cl)c3ccc(Cl)cc3Cl)c2)cc1` (stereo not given), the Potency is 18.7 µM (active).

Consider `CC=CCC=CCCC(=O)[C@H]1O[C@@H]1C(N)=O`, for which the Potency is 14.8 µM (active).

Consider `NS(=O)(=O)c1cccc2c1C(=O)c1cccc(O)c1C2=O`, for which the Potency is 0.296 µM (active).

`Oc1ccc(C2=Cc3ccc(O)cc3OC2)cc1`: the Potency is 2.35 µM (active).

`Cn1c(N2CCCCS2(=O)=O)nc(C(=O)NCc2ccc(F)cc2)c(O)c1=O`: the “viability (% of control)” value is 108%.

For `O=C1c2ccccc2-[n+]2ccc3c([nH]c4ccccc43)c21`, the Potency is 1.48 µM (active).

Take `COc1ccc(-n2c(C)c([N+](=O)[O-])c3ccc(O)cc32)cc1`: the “viability (% of control)” value is 75.9%.

For the compound `CC(C)(C)Cn1c(N)nc2ccc(-c3[nH]c(C(C)(C)C)nc3-c3ccc(F)cc3)nc21`, the Potency was 7.43 µM (active).

Take `CCOC(=O)O[C@]1(C(=O)OCCl)CC[C@@H]2[C@H]3CCC4=CC(=O)C=C[C@]4(C)[C@@H]3[C@@H](O)C[C@@]21C`: the “viability (% of control)” value was 90.6%.

Regarding `O=C(O)c1cc(O)c2c(c1)C(=O)c1cccc(O)c1C2=O`, the Potency was 38.2 µM (active).

Consider `CC(C)(C)COc1ccc(-n2cc(C(=O)O)cn2)cc1C#N`, for which the “viability (% of control)” value was 95.7%.

Consider `Cc1nc(N)sc1-c1ccnc(Nc2ccc(N3CCOCC3)cc2)n1`, for which the Potency is 7.43 µM (active).

For the compound `CC(C)OC(=O)CCCC=CC[C@@H]1[C@H](C=C[C@@H](O)COc2cccc(C(F)(F)F)c2)[C@H](O)C[C@@H]1O`, the Potency is 26.4 µM (active).

`Nc1ncnc2c1ncn2[C@@H]1O[C@@H](CO)[C@H](O)[C@H]1O`: the “viability (% of control)” value is 106%.

Regarding `NS(=O)(=O)c1ccc(NC2=CC(=O)c3ccccc3C2=O)cc1`, the “viability (% of control)” value was 102%.

Turning to `CC(=O)Nc1ccc([C@H](C)C(=O)Nc2ncc(C(C)C)s2)cc1`, the Potency is 3.32 µM (active).

Turning to `Cc1ccc(Nc2cc(-c3cccc(N4C(=O)c5ccccc5C4=O)c3)ncn2)cc1NS(C)(=O)=O`, the Potency is 20.9 µM (active).

As for `O=C1NC(=O)C(=Cc2cccc(C(F)(F)F)c2)S1`, the “viability (% of control)” value is 103%.

With `COc1ccc2cc(-c3nc(-c4ccc(S(C)=O)cc4)[nH]c3-c3ccncc3)ccc2c1` (stereo not given), the “viability (% of control)” value was 75.4%.

As to `O=C(O)c1ccccc1C(=O)Nc1ccc(-c2ccccc2)cc1`, the “viability (% of control)” value was 84.4%.

Turning to `CN1C[C@H]2c3ccccc3Oc3ccc(Cl)cc3[C@@H]2C1`, the “viability (% of control)” value is 76.5%.

As for `O=C(O)c1ccc(-c2c[nH]c3ncc(-c4ccccc4)cc23)cc1C1CCCC1`, the “viability (% of control)” value was 120%.

Turning to `C[N+]1(C)[C@@H]2CC(OC(=O)[C@H](CO)c3ccccc3)C[C@H]1[C@H]1O[C@@H]12` (stereo not given in full), the “viability (% of control)” value was 138%.

In the case of `O=C1C(Cl)=C(NCCN2CCOCC2)C(=O)c2ncccc21`, the Potency was 2.96 µM (active).

For `Cc1[nH]c(C=C2C(=O)Nc3ccc(S(=O)(=O)Cc4c(Cl)cccc4Cl)cc32)c(C)c1C(=O)N1CCC[C@H]1CN1CCCC1`, the Potency was 16.6 µM (active).

For `O=C(Nc1cccc(Br)c1)c1cccc(S(=O)(=O)N2CCCCCC2)c1`, the “viability (% of control)” value was 68%.

For the compound `CN(C)c1cc(NC(=O)CNC(C)(C)C)c(O)c2c1C[C@@H]1C[C@H]3[C@H](N(C)C)C(=O)C(C(N)=O)=C(O)[C@@]3(O)C(=O)C1=C2O`, the Potency was 9.35 µM (active).

Regarding `O=C(Nc1ccccc1Br)N[C@@H]1CCN(c2ccc(C(F)(F)F)cn2)C1`, the “viability (% of control)” value is 96.4%.

Take `Clc1cc(Cl)cc(CNc2ncncc2-c2ccc3c(c2)OCO3)c1`: the “viability (% of control)” value is 71.5%.

Regarding `CC(=O)N(C)C1(c2ccccc2)CCN(CCC[C@]2(c3ccc(Cl)c(Cl)c3)CCCN(C(=O)c3ccccc3)C2)CC1`, the Potency was 23.5 µM (active).
